Hit rate of the full screen: of about 16,000 compounds, about 2,600 (16%) were called active. Inconclusive results (about 20%) are left out. The list is a sample of the results. A number with no mark means an inactive call. Calls follow the shape of the dose curve; as a rule, active = well fitted curve in the direction sought with a large enough effect; inconclusive = small, poorly fitted or top-dose-only effect, or effect the other way; inactive = no such curve, though single readings can be large or run the other way.
These compounds were tested against Cytochrome P450 2D6 (Homo sapiens) (UniProt P10635) (assay: Cytochrome panel assay with activity outcomes). Conditions: recombinant CYP, pro-luciferin dealkylation, luminescence, p450-cyp2d6; series mostly up to 57.1 µM.
Chain of Cytochrome P450 2D6 (Homo sapiens) (P10635 whole entry, looked up): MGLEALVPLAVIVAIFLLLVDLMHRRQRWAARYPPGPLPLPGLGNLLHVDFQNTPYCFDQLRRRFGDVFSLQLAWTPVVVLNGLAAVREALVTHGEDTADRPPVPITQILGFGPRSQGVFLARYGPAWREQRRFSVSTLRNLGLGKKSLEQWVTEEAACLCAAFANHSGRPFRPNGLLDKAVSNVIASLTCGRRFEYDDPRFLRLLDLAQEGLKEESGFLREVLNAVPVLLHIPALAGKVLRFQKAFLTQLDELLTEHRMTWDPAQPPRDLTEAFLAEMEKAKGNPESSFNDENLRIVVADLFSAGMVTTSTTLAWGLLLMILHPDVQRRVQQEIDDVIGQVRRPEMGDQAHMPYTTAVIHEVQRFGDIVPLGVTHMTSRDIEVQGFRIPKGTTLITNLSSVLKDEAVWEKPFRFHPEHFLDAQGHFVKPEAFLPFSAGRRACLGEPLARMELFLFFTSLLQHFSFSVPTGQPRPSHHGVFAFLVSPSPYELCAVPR
In the case of `CCOc1ccc(NC(=O)c2ccc(OC)cc2)cc1`, the AC50 is reported as “inactive”. With `O=C1CC(N2CCN(C(c3ccccc3)c3ccccc3)CC2)C(=O)N1Cc1ccc(N2CCCC2=O)cc1` (stereo not drawn) the AC50 was “inactive”. `CCCc1nnc(SCC(=O)N2CCCCC2C)n1CCCOC` (stereo not drawn) was tested, and the AC50 was “inactive”. For `CS(=O)(=O)Nc1ccc(S(=O)(=O)N2CCOCC2)cc1`, the AC50 was “inactive”. For `CS(=O)(=O)N1CCCC(C(=O)N2CCc3ccccc3C2)C1` (stereo not drawn), the AC50 was “inactive”. `O=C(Nc1ccc(-c2nc3ccccc3o2)cc1)c1ccc(N2CCOCC2)c([N+](=O)[O-])c1` was tested, and the AC50 was “inactive”. In the case of `Cc1ccc(-c2c(C#N)c(N)n(-c3ccccc3)c(=O)c2C#N)cc1`, the AC50 is reported as “inactive”. In the case of `COc1cccc(/C=N/NC(=O)c2nc(-c3ccccc3)cc(-c3ccccc3)n2)c1`, the AC50 is reported as “inactive”. For `O=C(Cc1ccccc1)NC(NCCc1ccccc1)C(Cl)(Cl)Cl` (stereo not drawn), the AC50 was 14.1 µM (active). With `COc1cccc(/C(O)=C2/C(=O)C(=O)N(Cc3cccnc3)C2c2ccco2)c1` (stereo not drawn) the AC50 was “inactive”. For `O=C1CCCN1CC(CN1CCOCC1)Sc1nnnn1-c1ccccc1` (stereo not drawn), the AC50 was “inactive”. `CN(C)CC(CN(C)C)c1ccccn1` showed an activity, negative = inhibition of 6.41% [at 11.4 µM]. In the case of `CCOC(=O)c1cc(-c2ccccc2)sc1NC(=O)c1ccc(OC)cc1`, the AC50 is reported as “inactive”. With `CSc1nc(Oc2ccc(F)cc2)c2ccccc2n1` the AC50 was “inactive”. With `CCN1C(=O)CC(N2CCN(CC(=O)NC(C)C)CC2)C1=O` (stereo not drawn) the AC50 was “inactive”. In the case of `Nc1nc(NCc2ccccc2)nc(Nc2cccc(F)c2)c1[N+](=O)[O-]`, the AC50 is reported as “inactive”. In the case of `Cc1ccc(N=Nc2ccc(N)cc2C)c(S(N)(=O)=O)c1`, the activity, negative = inhibition is reported as 3.5% [at 11.4 µM]. `CCOC(=O)c1cc2c(ccn2C)n1CC(=O)N1CCCC(C)C1` (stereo not drawn) was tested, and the AC50 was “inactive”. With `CCN(C(=O)CSc1nc2cc(C(=O)OC)ccc2c(=O)n1Cc1ccco1)c1cccc(C)c1` the AC50 was “inactive”. `Cc1cccc(N(C)C(=S)Oc2ccc3ccccc3c2)c1` was tested, and the AC50 was “inactive”. In the case of `COc1ccccc1CNc1cc(-c2ccccc2Cl)ncn1`, the AC50 is reported as 12.6 µM (active). In the case of `CSc1nnc2c(n1)OC(C)N(C(=O)c1ccccc1)c1ccccc1-2` (stereo not drawn), the AC50 is reported as “inactive”. With `O=C(NNC(=O)c1sc2ccccc2c1Cl)Nc1ccc(Cl)cc1` the AC50 was “inactive”. With `CC#CCCCC(=O)Nc1ccc(C(=O)O)cc1` the AC50 was “inactive”. With `Cc1noc(C)c1C(=O)N1CCC2(CCN(Cc3ccncc3)CC2)CC1` the AC50 was “inactive”. In the case of `C[C@H](C[C@H](N)C(=O)O)C(=O)O`, the AC50 is reported as “inactive”. For `Cc1nc(Cl)c(C#N)cc1-c1ccccc1`, the AC50 was “inactive”. `Cc1[nH]nc(Nc2ccccc2)c1[N+](=O)[O-]` was tested, and the AC50 was 10 µM (active). For `CN(C)C(=O)CCc1nc(-c2ccc(C(C)(C)C)cc2)no1`, the AC50 was “inactive”. In the case of `COC(=O)c1ccc(C(=O)OC)c(NC(=O)CSCc2ccc(Br)cc2)c1`, the AC50 is reported as “inactive”. In the case of `O=C(Oc1ccccc1)N1CCC[C@@]2(CCN(c3ncccn3)C2)C1`, the AC50 is reported as “inactive”. In the case of `CCOc1cc(CNCCO)cc(Br)c1OCc1ccccc1Cl`, the AC50 is reported as 4.47 µM (active). `CCNc1ncc2nc(-c3cc(F)cc(F)c3)c(=O)n(C[C@H]3CCCO3)c2n1` was tested, and the AC50 was 0.158 µM (active). With `CC1CN(C(=O)CN2C(=O)NC3(CCCCCC3)C2=O)CC(C)O1` (stereo not drawn) the AC50 was “inactive”. `O=S(=O)(Nc1ccc(Cc2ccncc2)cc1)c1ccc(Cl)c(Cl)c1` was tested, and the AC50 was 1 µM (active). With `COc1cccc(C2C3(C#N)C(N)=NC(OC)(OC)C23C#N)c1` (stereo not drawn) the AC50 was “inactive”. `O=C(NCc1n[nH]c(=S)n1-c1ccccc1)c1ccc(S(=O)(=O)N2CCOCC2)cc1` was tested, and the AC50 was “inactive”. In the case of `C=C(C)[C@@H]1CC=C(C(=O)O)CC1`, the AC50 is reported as “inactive”. With `Cc1sc(NC(=O)C(C)C)c(C(=O)Nc2ccccc2)c1C` the AC50 was “inactive”. `Oc1ccccc1C1Nc2cccc3cccc(c23)N1` was tested, and the AC50 was 10 µM (active). For `O=C(Nc1cccc(-c2nc3ncccc3o2)c1)c1sc2ccccc2c1Cl`, the AC50 was “inactive”. Compound `C/C(CCN1CCCc2nc(C)c(C)cc21)=N\OC[C@@H](O)[C@@H]1O[C@@H]2OC(C)(C)O[C@@H]2[C@H]1O` has an activity, negative = inhibition of 1.91% [at 11.4 µM]. With `COc1ccc2[nH]cc(CCNc3ncncc3-c3ccccc3C(F)(F)F)c2c1` the AC50 was 2 µM (active). In the case of `COC(=O)c1ccc(Cl)c(NC(=O)c2ccc(-c3ccccc3)cc2)c1`, the AC50 is reported as “inactive”. In the case of `Clc1ccccc1CNCC1CCC(CNCc2ccccc2Cl)CC1` (stereo not drawn), the AC50 is reported as 12.6 µM (active). In the case of `CN(C)c1ccnc(Oc2ccc(Cl)cc2)c1C#N`, the AC50 is reported as 5.01 µM (active). For `COc1ccc(N2CCc3c(C)nc4c(OC)cc(OC)cc4c32)c(OC)c1`, the AC50 was 0.1 µM (active). With `C[C@@]12C(=O)OC(=O)[C@]1(C)[C@H]1CC[C@@H]2O1` the AC50 was “inactive”. With `CC(C)CC(=O)N[C@H](C(=O)N[C@H](C(=O)N[C@@H](CC(C)C)[C@H](O)CC(=O)N[C@@H](C)C(=O)N[C@@H](CC(C)C)[C@H](O)CC(=O)O)C(C)C)C(C)C` the AC50 was “inactive”. `O=C(C[C@@H]1C=Cc2ccccc2N1C(=O)c1ccccc1)c1ccccc1` was tested, and the activity, negative = inhibition was -16.3% [at 11.4 µM]. `CC(=O)C1=C(NC(=O)c2ccc(F)cc2)CC2C1C2(C)C` (stereo not drawn) was tested, and the AC50 was “inactive”. With `COc1ncc2nc(-c3ccc(Cl)cc3)c(=O)n(-c3ccccc3)c2n1` the AC50 was “inactive”. For `O=C(O)c1ccccc1Nc1ccccc1`, the AC50 was “inactive”. For `CSc1nc(C)c2c(n1)N(c1ccc(C(F)(F)F)cc1)CC2`, the AC50 was “inactive”. In the case of `c1ccc(C(CCN2CC3CCC(CC3)C2)c2ccccc2)cc1`, the AC50 is reported as 0.794 µM (active). For `O=C(NCC1CCCO1)c1ccc2c(=O)n(Cc3ccco3)c(SCC(=O)N3CCCC3)nc2c1` (stereo not drawn), the AC50 was “inactive”. With `CC(=O)NCCNc1nc(-c2ccc3c(c2)OCO3)nc2ccccc12` the AC50 was 12.6 µM (active). `COc1ccc(-n2c(=O)cnc3cnc(N(C)C)nc32)cc1` was tested, and the AC50 was “inactive”. In the case of `c1ccc(CCN2CCN=C2Cc2ccccc2)cc1`, the AC50 is reported as 0.126 µM (active). For `CCCc1nc2sc3ccccc3c(=O)c2c(=O)n1CCOC`, the AC50 was “inactive”. With `N#Cc1ccccc1-c1cncnc1NCc1cccnc1` the AC50 was “inactive”. In the case of `CS(=O)(=O)N1CCC2(CCN(c3ccccc3)CC2)CC1`, the AC50 is reported as “inactive”. `O=C(CCn1c(=O)[nH]c2ccsc2c1=O)Nc1ccc(F)c(F)c1` was tested, and the AC50 was “inactive”. In the case of `CCCCN(CCCC)CCCOC(=O)c1ccc(N)cc1`, the AC50 is reported as 0.00631 µM (active). `COc1ccc(CNc2nc(-c3ccc(C(=O)N(C)C)cc3)nc3ccccc23)c(OC)c1` was tested, and the AC50 was “inactive”. For `CC(=O)Nc1c(I)c(C(=O)N[C@H]2[C@@H](O)[C@H](O)[C@H](CO)O[C@@H]2O)c(I)c(N(C)C(C)=O)c1I`, the AC50 was “inactive”. `CCc1nc(N[C@H](C(=O)O)C(C)CC)c2oc3ccccc3c2n1` (stereo partly drawn) was tested, and the AC50 was “inactive”. With `CCNc1ncc2nc(-c3ccc(Cl)cc3)c(=O)n(C[C@H]3CCCO3)c2n1` the AC50 was “inactive”. For `COc1cc(/C=C2/C(=N)N3C=CSC3=NC2=O)ccc1OCCCOc1ccccc1C`, the AC50 was “inactive”. For `CN1CCN(c2ncc3nc(-c4ccccc4)c(=O)n(Cc4cccs4)c3n2)CC1`, the AC50 was “inactive”. For `COc1ccc(NC(=O)CSc2nnc(Cc3cccn3C)n2CCc2ccccc2)c(OC)c1`, the AC50 was 3.98 µM (active). `CCOC(=O)N1CCN(c2nc(-c3cccs3)cc(C(F)(F)F)n2)CC1` was tested, and the AC50 was “inactive”. For `Cc1cccc(C(=O)NC2CCN(C(=S)NCc3ccco3)CC2)c1`, the AC50 was “inactive”. In the case of `Cc1cc(C)c(C#N)c(SCC(=O)C(C)(C)C)n1`, the AC50 is reported as “inactive”. With `CN(C)CCN1C(=O)C(O)=C(C(=O)c2cc3ccccc3o2)C1c1ccccn1` (stereo not drawn) the AC50 was “inactive”. Work on `O[C@@H]1[C@@H](OCc2ccccc2)OC[C@H](O)[C@@H]1O` yielded an activity, negative = inhibition of 0.194% [at 11.4 µM]. `N#C/C(=C\Nc1ccccn1)C(=O)c1ccco1` showed an activity, negative = inhibition of -1.48% [at 11.4 µM]. With `CCOC(=O)c1c(NC(=O)CCC(=O)N2CCOCC2)sc2c1CC(C)(C)OC2` the AC50 was “inactive”. `Cc1nnc(SCc2nc(N)nc(Nc3ccccc3)n2)s1` was tested, and the AC50 was “inactive”. `Cc1ccccc1NC(=S)NC(=O)c1cc(-c2ccccc2)nc2ccccc12` was tested, and the AC50 was “inactive”. In the case of `COc1cccc2c1C(=O)c1c(O)c3c(c(O)c1C2=O)C[C@](O)(C(=O)CO)C[C@H]3O[C@@H]1C[C@H](N)[C@H](O)[C@H](C)O1`, the AC50 is reported as “inactive”. For `Cc1ccc(C(=O)NNC(=O)CSc2nnc3c(n2)[nH]c2ccc(F)cc23)cc1`, the AC50 was “inactive”. For `Cc1ccc(N=Cc2cc(C)n(C3CCCC3)c2C)cc1`, the AC50 was 15.8 µM (active). In the case of `c1ccc(-c2nnc(SCc3nc4ccccc4[nH]3)n2Cc2ccco2)cc1`, the AC50 is reported as 6.31 µM (active). In the case of `Cn1nc(C(F)(F)F)c(/C=N/OC(=O)c2ccccc2Cl)c1SCc1ccc(Cl)cc1`, the AC50 is reported as “inactive”. For `Cc1cc(Cl)ccc1Oc1ncnc2oc(-c3ccccc3)cc12`, the AC50 was “inactive”. Work on `COc1cc(O)c2c(O)c3c(c4c2c1[C@@]1(C4)C(C)=CCCC1(C)C)[C@H](O)[C@@]1(O)CC(=O)C(C(N)=O)=C(O)[C@]1(O)C3=O` yielded an activity, negative = inhibition of -15.8% [at 11.4 µM]. `Cc1ccccc1OCC(=O)NC(=S)Nc1ccc(Br)c(C)n1` was tested, and the AC50 was “inactive”. For `Cc1ccc(C)c(OCCCC(C)(C)C(=O)O)c1`, the AC50 was “inactive”. In the case of `C[C@@H](C(=O)Nc1ccc2ccccc2c1)[C@H]1C[C@]1(C)[C@H](NS(=O)(=O)c1ccc(-c2ccccc2)cc1)c1ccccc1`, the AC50 is reported as 2 µM (active). With `CCC/C=C(\CCC)C(NC(=O)Oc1ccc(F)cc1)c1ccc(C(=O)OC)cc1` (stereo not drawn) the AC50 was “inactive”. With `Cc1noc(NC(=O)Nc2ccccc2F)c1C#N` the activity, negative = inhibition was 0.368% [at 11.4 µM]. With `C=CCOC(=O)C1=C(C)NC(SCC(=O)OCC)=C(C#N)C1c1ccc(C)cc1` (stereo not drawn) the AC50 was 14.1 µM (active). For `Cc1cc(C)n2c(SCC(=O)N(C)C3CCS(=O)(=O)C3)nnc2n1` (stereo not drawn), the AC50 was “inactive”. With `CCNc1ncc2nc(-c3ccc(OC)cc3)c(=O)n(Cc3ccc(F)cc3)c2n1` the AC50 was “inactive”. With `Cc1cnc(CNc2ncnc3ccc(-c4ccc5c(c4)OCO5)cc23)cn1` the AC50 was 12.6 µM (active). `COc1cc(C(=O)Nc2cc(C(F)(F)F)ccc2Cl)cc(OC)c1OC` was tested, and the AC50 was “inactive”. In the case of `COc1ccc(C(C(=O)NC2CCCCC2)N(C(=O)c2sc(C)nc2C)c2ccc(OC)cc2)cc1` (stereo not drawn), the AC50 is reported as “inactive”.

From PubChem BioAssay AID1851 (National Center for Advancing Translational Sciences (NCATS), 2009)
% is scaled to controls: 0 for no effect and ±100 for the full control effect.
